# A selection: hits, their analogues and other compounds. The true share with any hit is near 2.3%.
# AmpC inh detg = inhibitors of E. coli AmpC beta-lactamase with detergent; P00811; AmpC hydrolysis of nitrocefin, absorbance 480 nm, 0.01% Triton; Potency, µM (doses to about 114 µM), most hits filed as inhibitors; actives 0.041% (n = 370,000); also: nearly all actives have a fitted effect of over 25% in size
# Target sequence (P00811 whole entry, looked up): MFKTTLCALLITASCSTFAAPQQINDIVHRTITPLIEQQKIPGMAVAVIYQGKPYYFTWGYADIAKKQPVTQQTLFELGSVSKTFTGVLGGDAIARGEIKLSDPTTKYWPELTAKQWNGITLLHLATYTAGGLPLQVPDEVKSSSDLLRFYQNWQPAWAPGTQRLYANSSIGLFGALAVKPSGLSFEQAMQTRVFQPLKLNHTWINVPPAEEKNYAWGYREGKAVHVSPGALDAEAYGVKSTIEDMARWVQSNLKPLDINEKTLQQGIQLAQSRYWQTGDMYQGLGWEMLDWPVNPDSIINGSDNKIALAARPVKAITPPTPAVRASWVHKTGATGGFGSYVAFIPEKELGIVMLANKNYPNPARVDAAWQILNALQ
#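 AmpC (5.3 nM in the dispensed reagent) in 20 mM phosphate pH 7.0 with 0.01% (detergent screen) or 0.0001% Triton X-100 was preincubated with compounds for 15 min at room temperature. Nitrocefin was then added from an 800 uM solution, and hydrolysis was followed at 480 nm.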
# Marburg entry inh = Marburg virus entry inhibition | Marburg virus pseudotyped entry inhibition, cell reporter | AID 540276 | Potency, µM (doses to about 37.8 µM), actives largely listed as inhibitors | actives 1.8% (n = 300,000); calls by dose curve; tested in HEK293 cells
# Lassa entry inh = blocks Lassa virus binding to or entry into cells; Lassa virus pseudotype entry inhibition, cell reporter; AID 540256; actives 1.2% (n = 300,000); Potency, µM (series often up to 37.9 µM), actives largely listed as inhibitors; calls by dose curve; tested in HEK293 cells; also: nearly all actives have a fitted effect of over 50% in size
# AmpC no deterg = inhibitors of E. coli AmpC beta-lactamase without detergent; P00811; AmpC nitrocefin hydrolysis, absorbance 480 nm, 0.0001% Triton; Potency, µM (doses to about 57.1 µM), hits mostly inhibitors; actives 0.52% (n = 330,000); also: nearly all actives have a fitted effect of over 20% in size
#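 AmpC (5.3 nM in the dispensed reagent) in 20 mM phosphate pH 7.0 with 0.01% (detergent screen) or 0.0001% Triton X-100 was preincubated with compounds for 15 min at room temperature. Nitrocefin was then added from an 800 uM solution, and hydrolysis was followed at 480 nm.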
# AMA1 RON2 block = inhibitors of Plasmodium falciparum AMA1-RON2 interaction | AlphaScreen AMA1-biotinylated RON2 peptide binding | actives 0.2% (n = 360,000) | AID 720542 | Potency, µM (doses to about 58.2 µM), usual class: inhibitors; also: nearly all actives have a fitted effect of over 45% in size
#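 AMA1 (3D7) with his tag at 25 nM final met compounds first, then biotinylated RON2 peptide at 25 nM; detection used donor plus acceptor beads, 10 µg/mL apiece, read by AlphaScreen after 30 min at room temperature.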
# Hits are given with their value; – = inactive; ? = inconclusive; · = no result shown; [ ] = remark or other dose. Unless noted, calls follow the shape of the dose curve; as a rule, active = well fitted curve in the direction sought with a large enough effect; inconclusive = small, poorly fitted or top-dose-only effect, or another doubt; inactive = no such curve, though single readings can be large; an effect the other way counts as inactive or inconclusive.
SMILES,AmpC inh detg,Marburg entry inh,Lassa entry inh,AmpC no deterg,AMA1 RON2 block
CC(=O)Nc1cccc(-c2nc3ccccc3[nH]2)c1,–,–,–,–,–
CC1CCN(C(=O)C2COc3ccccc3C2)CC1 (configuration not stated),–,·,–,·,·
CC1CCCC(C)N1C(=O)c1ccccc1Nc1ccc(SC(F)F)cc1 (configuration not stated),–,12µM,?,–,–
CCN(CC)S(=O)(=O)c1ccc(O)c(NC(=O)c2cc(-c3cc(OC)c(OC)c(OC)c3)nc3ccccc23)c1,–,10µM,?,–,?
COCCCNC(=O)CS(=O)(=O)Cc1nc(-c2cccc(OC)c2)oc1C,–,–,–,–,–
COc1ccc(C)cc1NC(=O)Nc1cccc(C(=O)O)c1,–,?,?,–,–
CC(=O)NC1=C(Nc2ccc(N(C)C)cc2)C(=O)c2ccccc2C1=O,?,?,1.6µM,–,–
CCN1C=CC(=C2C(=O)c3ccccc3C2=O)C=C1,–,1.83µM,0.651µM,–,–
COc1ccc(CN2CCN(Cc3ccccc3F)CC2)c(OC)c1,–,?,–,–,–
CCc1ccc2c(CN3CCN(S(=O)(=O)c4ccccc4F)CC3)cc(=O)oc2c1,·,11µM,?,–,–
CCNC(=O)COc1ccc(/C=C2\COc3ccccc3C2=O)cc1OC,–,?,14.6µM,–,–
CN1CCN(c2nc(-c3ccncc3)nc3ccccc23)CC1,–,7.94µM,–,–,–
COc1cc2c(cc1OC)C(Cc1ccc(O)cc1)NCC2 (configuration not stated),?,?,–,–,–
CCOC(=O)c1cc2c(=O)n3ccccc3nc2n(Cc2ccco2)c1=NC(=O)c1cccnc1,–,7.3µM,?,–,–
C=CCN1c2ccccc2[C@]23CCC(=O)N(CC4CC4)C2=NC(C(=O)OC)=C(C(=O)OC)[C@H]13,·,–,·,·,·
CCCCCCCC1=Cc2ccccc2C(C(C(C)=O)C(=O)OC)N1C(=O)OC (configuration not stated),·,–,·,·,·
O=C(NN=C1CCCC1)c1cc(Br)ccc1O,?,·,·,7.9µM,–
N#Cc1ccc(CN2C(=O)c3ccccc3Sc3ccc(C(=O)OCc4ccco4)cc32)cc1,–,·,–,·,·
CC1=CC[C@@H](COc2ccccc2)O[C@@]2(C1)C(=O)N(Cc1ccccc1C(F)(F)F)c1ccccc12,·,–,·,·,·
Cc1cccc(N2CCN(C(=O)c3cn(C)c(=O)c4c3c3ccccc3n4C)CC2)c1C,–,?,6.5µM,–,–
COc1cc2c(cc1OC)[C@@H]1O[C@](c3ccsc3)(C2)OC2=C1C(=O)CC(C)(C)C2,·,–,·,·,·
CCC1CN(C(=O)N2CCC(C(=O)NCc3cccc(C)c3)CC2)c2ccccc2O1 (configuration not stated),–,·,–,·,·
COc1cccc([C@@H]2Oc3ccc(Br)cc3C(=O)[C@H]2OC(=O)N[C@H]2CCCc3ccccc32)c1,·,–,·,·,·
COc1cc(C(=O)NCCOc2cc(C)ccc2C(C)C)cc(OC)c1OC,–,3.2µM,2.8µM,–,–
Cc1ccc(NC(=O)CSc2nc(O)cc(=O)n2-c2ccc(C)cc2)cc1,–,·,·,13µM,–
SMILES,AmpC inh detg,Marburg entry inh,Lassa entry inh,AmpC no deterg,AMA1 RON2 block
Cc1ccc([C@H]2C[C@H](O)[C@@H](n3cc(-c4ccc(F)cc4)nn3)CN2Cc2cccs2)cc1,·,·,?,·,–
OC[C@H]1O[C@@H](n2cnc3c(Nc4ccccc4)ncnc32)[C@H](O)[C@@H]1O,–,?,?,–,–
COc1ccc(N2CCc3c(C)nc4c(OC)cc(OC)cc4c32)cc1,–,?,?,–,–
COc1ccc(OCC(O)Cn2c(=N)n(Cc3ccccc3)c3ccccc32)cc1 (configuration not stated),–,4.1µM,?,–,–
CCOC(=O)c1sc2ccccc2c1S(=O)(=O)Nc1ccc(CC)cc1,–,·,–,·,·
CCCCc1ccc(-c2nc(-c3ccncc3)no2)cc1,–,–,–,–,–
O=C(CN1CCCCC1)NC(=O)NC1CCCC1,–,?,–,–,–
Cc1ccc(-n2sc3ccccc3c2=O)cc1,?,3.2µM,?,–,–
Cc1cc(N(C)C)ccc1N=Nc1ccc2ncccc2c1,–,·,·,–,11µM
CCCNC(=O)CS(=O)(=O)Cc1nc(-c2ccccc2C)oc1C,–,·,·,3.55µM,–
CC1(C)CC(=O)C(C(C2=C(O)CC(C)(C)CC2=O)c2ccc(Br)s2)C(=O)C1 (configuration not stated),?,?,13µM,–,–[11.6 µM]
O=C1OC(c2ccccc2)(c2ccc3cc(O)ccc3c2)c2ccccc21 (configuration not stated),·,5.62µM,–,·,–
COC(=O)c1c(C(=O)OC)c2c3ccccc3cc(C3CC3)n2c1C(=O)OC,·,–,·,·,·
CC(C)(C)c1ccc(O[C@@H]2[C@H](O)CO[C@@H]2/C=C/C#Cc2ccccc2)cc1,·,–,·,·,·
CN(C)CCCN1c2ccccc2CCc2ccccc21,–,·,·,–,–
COc1ccc2c(CNCCc3ccccc3)c(C(=O)O)n(Cc3cccc(F)c3)c2c1,–,·,?,·,·
CS(=O)c1ccccc1COC(=O)Nc1ccc(Cl)cc1 (configuration not stated),–,–,–,6.3µM,–
O=c1nc(Nc2cccc(Cl)c2)oc2cc(Cl)oc(=O)c12,–,·,·,10µM,–
Cc1[nH]n(-c2ncc(-c3ccccc3)s2)c(=O)c1C(c1ccc(Cl)cc1)C(C#N)C#N (configuration not stated),–,–,–,32µM,–
Nc1ccc(O)c2c1C(=O)c1ccccc1C2=O,–,–,–,–,7.1µM
Cc1cc(-c2ccccc2)nc(N2CCN(c3ccccn3)CC2)n1,–,9.2µM,4.61µM,–,–
COc1ccccc1CNC(=O)C(Cc1c[nH]c2ccccc12)NC(=O)OCc1ccccc1 (configuration not stated),–,?,4.5µM,–,–
COc1ccc(COc2cc(-c3cccc(OC)c3)nc3ccc(NC(=O)c4cccnc4)cc23)cc1,–,–,15µM,–,–
Cc1ccccc1NC(=O)c1ccc2nccnc2c1,–,–,–,–,–
O=C(O)[C@H](Cc1c[nH]c2ccccc12)NS(=O)(=O)c1cccc2nsnc12,·,–,·,·,·
CCC(C)Sc1oc(-c2ccco2)nc1S(=O)(=O)c1ccc(C)cc1 (configuration not stated),–,10µM,–,·,·
O=C(c1cc2ccccc2oc1=O)N1CCN(c2ccc(N3CCOCC3)nn2)CC1,?,–,·,0.14µM,–
Cc1ccc(-c2csc(N/N=C/c3ccco3)n2)cc1,?,?,?,–,–
CN1N=C(C(C)(C)C)CC1=O,–,22.4µM,–,–,–
CC1=C(\C=C/C(C)=C/C=C\C(C)=C\C(=O)O)C(C)(C)CCC1,·,–,·,·,·

# From PubChem BioAssay
